Laboratory results published in PubChem BioAssay.
Active and inactive are the calls of the source.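 The calls were made as follows, unless noted: active = mean z-score across replicates of 1.96 or higher in either the MELAS or the Rieske mutant cell line; inactive = the rest.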

Key:
[1] = compounds altering viability of human ES cells (AID 493140; call rule not given here;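 also: cells exposed to compounds for four days before counting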); settings: human embryonic stem cell survival screen; stronger effect = higher value
[2] = P. berghei load reduction in hepatocytes – cell-based, HepG2, luciferase luminescence, HepG2 viability, primary screen (AID 624349; in the data active = parasite load remaining mostly below about 12%, no sharp cut-off; inactive = mostly above about 10%;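 also: 100% = mean of DMSO negative control wells on the same plate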); settings: P. berghei liver stage in HepG2, luciferase luminescence, concentration not given here; parasite load remaining: stronger effect = lower value; viability: measured here: HepG2 viability without parasites
[3] = viability loss with induced miR-34 in A549 – imaging, A549 dox-inducible miR-34, nuclei and caspase counts, primary screen (AID 1347080;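 active = compounds whose cell count with miR-34 switched on is under 0.7 times the count with it off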); settings: A549 miR-34 inducible, Hoechst nuclei count, 48 h
[4] = MELAS cybrid and Rieske KO viability enhancers – cell-based, MELAS cybrids, Rieske KO mouse fibroblasts, CellTiter-Glo, primary screen (AID 1508586); settings: low glucose;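 also: z relative to plate mean and SD of compound and empty wells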

O=C(O)C(O)C(O)C(O)C(O)C(=O)O (centres undefined) (tested in a mixture with another compound)
survival [1]: 5.33 (inactive) | parasite load remaining [2]: 114% (inactive) | viability [2]: 71.7% | fold change ([3]; stronger effect = lower value, cell number ratio, induced over uninduced): 0.895 (inactive) | fold change ([3]; measured here: relative caspase fold change +Dox/-Dox): 0.792 | cell count ([3]; measured here: total cells with miR-34 induction, stronger effect = lower value): 8860 | cell count ([3]; measured here: total cells without miR-34 induction): 9910 | z-score ([4]; MELAS cybrid survival, CellTiter-Glo 48 h, stronger effect = higher value): -1.4 (inactive) | z-score ([4]; Rieske KO mouse fibroblast survival, CellTiter-Glo 72 h): -0.918
